Compound activity (PubChem BioAssay)
Compounds with a hit are over-represented: about 12% of the library has one in this group of screens.
CHX counter: counter-screen for Shiga toxin inhibitors: cycloheximide protein synthesis inhibition; cell reporter, cycloheximide protein synthesis inhibition counterscreen; max response, %; 300,000 tested, 12% active; AID 2314; in the data active means max response mostly above about 13%, no sharp cut-off; inactive means mostly below about 14%; further: read at 38.3 µM for the half of the compounds with a filed dose; 0% is about no effect
NS1 inh: blocks influenza NS1 protein function; Potency, µM (titrated, usually from 46.1 µM), for the others: top-dose activity, positive = more growth; 270,000 tested, 0.4% active; further: potency means the concentration at half of the fitted maximal effect; actives are rising curves; nearly all actives have a fitted effect of over 50% in size
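Read-out: OD600 growth recovery of NS1-expressing budding yeast. Cells grown overnight at 30C in -URA glucose medium, washed, resuspended and diluted 1:100 in 2% galactose assay medium, pH 6.0. Same strain lacking NS1 served as positive control.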
Shiga inhibitor: inhibitors of Shiga toxin in Vero cells. AID 2315. 290,000 tested, 9.2% active. inhibition, % at 38.7 µM. Vero cells, Shiga toxin protein synthesis inhibition reporter; in the data active means inhibition mostly above about 28%, no sharp cut-off; inactive means mostly below about 43%; further: 0% is about no effect
SARS PLpro yeast: blocks SARS-CoV papain-like protease in a yeast assay; S. cerevisiae expressing SARS-CoV PLpro, growth rescue; Potency, µM (top dose mostly 32.9 µM), for the others: at the top dose activity, positive = growth rescue, usual class: activators; 330,000 tested, 0.19% active; AID 485353; further: potency means the concentration at half of the fitted maximal effect; 0% is about no effect; nearly all actives have a fitted effect of over 55% in size
* = called active by the depositor; ? = inconclusive; nt = not tested or not shown. Unless noted, the call rests on the fitted dose curve.

SMILES | CHX counter | NS1 inh | Shiga inhibitor | SARS PLpro yeast
Cc1nn(-c2ccccc2)c(Cl)c1/C=N\NC(=O)c1cncc(Br)c1 | -6.8 | -6.5% | -8.9 | -6.0%
O=C(c1c(F)cccc1F)N(Cc1ccccn1)C1CC1 | 23.8* | -11.4% | 56.5 | -2.2%
CC1CCCN(c2nc(-c3cccnc3)nc3scc(-c4ccccc4)c23)C1 (stereo not given) | 20.9* | -32.0% | 51.4* | -19.2%
COC(=O)C1=C[C@@H](C(=O)OC)C2C3=C(C(=O)[C@]2(CC(C)C)NC(=O)c2ccccc2)[C@H](C)n2c(=O)n(-c4ccccc4)c(=O)n2[C@@H]3C1 (stereo not given in full) | -3.4 | nt | -7.6 | nt
CC(C)=CC(=O)Nc1nnc(-c2ccccc2C)s1 | 28.1* | -2.5% | 76.9* | -0.1%
C=CCOc1ccccc1CN1CCC(Oc2ccc(C(=O)N3CCCCC3)cc2)CC1 | -3.0 | -5.1% | -1.6 | -1.3%
O=C1NC(=O)N(CCc2ccc(F)cc2)C(=O)/C1=C\C=C\c1ccccc1 | 20.8* | nt | 26.6 | 2.0%
CCOc1ccc(NCCC(O)c2ccc(F)cc2)cc1 (stereo not given) | 23.3* | 8.0% | 21.7 | 1.0%
CC(=O)c1ccc(NC(=O)Cc2ccsc2)cc1 | 30.0* | -16.8% | 69.0* | 0.0%
COc1ccc(C(=O)Nc2nnc(-c3ccco3)s2)cc1 | 36.7* | -10.5% | 71.8* | 10.2%
COc1cccc(NC(=O)C2CCCCC2)c1 | 28.7* | -11.9% | 44.0* | -19.0%
Cc1nc(Cl)c(C(=O)NC(C)(C)C)c(C)c1Cl | -0.6 | 0.4% | 5.9 | -17.6%
O=C(Nc1cc2c(cc1Cl)OCCO2)c1ccco1 | 27.8* | -5.7% | 92.6* | 0.3%
CCCC(=O)Nc1ccc(Cl)c(NC(=S)NC(=O)c2ccco2)c1 | 1.3 | 5.1% | -70.3 | 14.3%
Cc1ccc(S(=O)(=O)c2cc(C)cc(S(=O)(=O)Nc3ccc(C(=O)O)cc3)c2C)cc1 | -3.5 | ? | -7.3 | 0.4%
CCc1ccccc1NC(=O)CN1CCN(CC(=O)NCc2ccc(Cl)cc2)CC1 | nt | nt | nt | 5.0%
COc1ccc(-c2cc(=Nc3c(C)n(C)n(-c4ccccc4)c3=O)c3ccccc3o2)cc1 | 41.4* | nt | 48.4* | -7.0%
S=C(Nc1ccccc1)Nc1ccc2cn[nH]c2c1 | 46.1* | -0.2% | 55.1* | -1.8%
O=C(/C=C/Nc1ccc(Nc2ccccc2)cc1)c1cccs1 | 63.2* | ? | 103.0* | -2.2%
N#Cc1ccc(C(=O)NC(=S)NC2CCCCC2)cc1 | nt | nt | nt | -5.7%
COc1ccc(Cn2c(=S)[nH]c3cc(OC)c(OC)cc3c2=O)cc1 | 31.2* | nt | 49.8 | -1.3%
O=C(NC1CCCC1)c1cc(-c2ccc(Cl)cc2Cl)on1 | 44.1* | -3.1% | 104.8* | -0.2%
CC(=O)N1CCN(Cc2nc3cc(NC(=O)c4ccccc4Cl)ccc3n2C)CC1 | -5.2 | -2.2% | -3.0 | 1.1%
O=C(NCCCCN1CCN(c2cccc(Cl)c2Cl)CC1)c1ccc2c(c1)Cc1ccccc1-2 | 11.7 | nt | -0.6 | nt
CCC(C)(C)n1nnnc1CN1CCN(c2ccc(OC)cc2)CC1 | -0.5 | 1.5% | -11.7 | 1.0%
SMILES | CHX counter | NS1 inh | Shiga inhibitor | SARS PLpro yeast
CCOC(=O)c1c(Nc2ccccc2)sc(/C=C2\C=Nc3ccccc32)c1O | -3.0 | 17.8% | -3.0 | 4.2%
CCCOc1cccc(C(=O)Nc2ccc(CN3CCOCC3)cc2)c1 | -0.7 | 1.7% | 5.2 | 3.1%
O=C(OCCOc1ccccc1Cl)c1ccc(-n2cnnn2)cc1 | 35.6* | -57.2% | 74.9 | -6.8%
O=[N+]([O-])c1ccc(-c2cnc(SCc3ccccc3Cl)[nH]2)cc1 | 28.0* | -189.2% | 57.9* | -35.5%
Oc1ccc(Cl)cc1C=Nc1cnc2ccccc2c1 | nt | 0.0% | nt | nt
CC1CCCC(C)N1C(=O)c1cc(-c2cccs2)on1 (stereo not given) | 26.5* | 3.4% | 70.2* | 22.0%
O=C(Nc1cccc2cccnc12)c1ccc2c(c1)OCCO2 | 66.9* | -12.4% | 114.8* | -16.3%
CCC(=O)Nc1ccc(C(=O)NNC(=O)C(c2ccccc2)c2ccccc2)cc1 | -5.6 | ? | -2.0 | 8.5%
O=C(CSc1nccn1Cc1ccco1)Nc1ccccc1 | 31.8* | 5.0% | 41.1* | -0.9%
O=C(Nc1ccccc1Cl)c1ccccc1 | 30.1* | nt | 148.1* | 0.5%
CC(C)N(Cc1cc2ccccc2[nH]c1=O)C(=O)c1cccnc1 | 2.5 | 3.4% | -12.9 | -6.1%
O=C(COc1ccc2c(c1)CCC2)NCc1ccccc1 | 15.3 | -0.8% | 15.2 | 13.9%
Cc1ccc(C(=O)Oc2cc(-c3ccccc3)no2)cc1 | 3.6 | -11.0% | 31.3 | -0.7%
CCOc1ccc(N2CC(C(=O)N3CCCc4ccccc43)CC2=O)cc1 (stereo not given) | 31.5* | 13.2% | 64.0* | -0.4%
O=C(NCc1ccccc1)c1ccc2c(c1)C(=O)N(Cc1cccnc1)C2=O | 1.0 | -7.5% | -4.4 | 15.3%
O=C1/C(=C/c2ccc3c(c2)OCO3)Oc2cc(OCC(=O)N3CCC[C@H]3C(=O)O)ccc21 | 8.2* | 17.4% | 22.9 | 7.8%
CCCCc1cc(=O)oc2cc(OCC(=O)Nc3ccccn3)ccc12 | 40.2* | 1.6% | 97.8* | -6.3%
